gsp antag: gsp mutant antagonism. gsp-mutant cells, cAMP HTRF, 30 min. Potency, µM (titrated, usually from 76.9 µM), for the others: at the top dose activity change, negative = inhibition, usual class: inhibitors. 0.4% of 340,000 active. AID 624288; calls by dose curve; cell line not stated here;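 note: intracellular cAMP measured with PDE inhibitor Ro 20-1724 present during compound exposure; potency is the fitted concentration of half-maximal effect; % is set by controls: 0 for no effect and ±100 for the full control effect; nearly all actives have a fitted effect of over 65% in size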
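Cells in G418 medium, seeded 16-24 h, 37C; buffer exchange to DPBS + 1 mM CaCl2, 0.5 mM MgCl2, 0.05% BSA; cpds in DMSO + […] (300 uM stock), 30 min 37C; HTRF cAMP detection.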
Akt phos inh: inhibitors of Akt phosphorylation | AID 651550 | 0.32% of 360,000 active | activity change, % for hits at 50 µM | Neuro2A IGF-stimulated pAkt S473 HTRF, 20 min; active compounds read low; in the data active = activity change below about -80%; inconclusive = mostly about -51% to -80%; note: % is set by controls: 0 for no effect and ±100 for the full control effect
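Neuro2A cells (4,500/well, DMEM with 0.5% FBS) were treated with compound at a single 50 µM final concentration, stimulated with 6 nM IGF for 20 min at 37 °C, and lysed. Phospho-Akt Ser473 was read by HTRF as 665/615 ratio ×10^4.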
gsp ag: agonists of gsp mutant (McCune-Albright syndrome); AID 624287; 0.13% of 340,000 active; gsp mutant cells, cAMP HTRF, 30 min; Potency, µM (highest dose often 76.9 µM), for inactives: top-dose activation (cAMP increase), hits mostly activators; active = well fitted activation curve with a large enough effect; inconclusive = small, poorly fitted or top-dose-only effect, or another doubt; inactive = no such curve, though single readings can be large or run the other way; cell line not stated here;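 note: phosphodiesterase inhibitor Ro 20-1724 added with compounds to block cAMP breakdown; potency is the fitted concentration of half-maximal effect; nearly all actives have a fitted effect of over 60% in size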
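Cells in DMEM/10% FBS with G418 were pretreated with compounds in DMSO plus […] (300 uM stock) for 30 min at 37C. cAMP was measured by HTRF (cAMP-d2 plus anti-cAMP antibody-K) after 30 min at room temperature.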
TSHR antag: human thyrotropin receptor antagonism. P16473. TSHR-expressing cells, TSH-stimulated cAMP HTRF, 2 h; active compounds read low. activity change, negative = inhibition, % at 11.5 µM. 0.2% of 330,000 active. AID 504810;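 active = activity change below a set negative limit, meaning inhibition stronger than a set level, cut at about -70% in these data; inconclusive = activity change between two set negative limits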; note: % is set by controls: 0 for no effect and ±100 for the full control effect
Target sequence (P16473 whole entry, looked up): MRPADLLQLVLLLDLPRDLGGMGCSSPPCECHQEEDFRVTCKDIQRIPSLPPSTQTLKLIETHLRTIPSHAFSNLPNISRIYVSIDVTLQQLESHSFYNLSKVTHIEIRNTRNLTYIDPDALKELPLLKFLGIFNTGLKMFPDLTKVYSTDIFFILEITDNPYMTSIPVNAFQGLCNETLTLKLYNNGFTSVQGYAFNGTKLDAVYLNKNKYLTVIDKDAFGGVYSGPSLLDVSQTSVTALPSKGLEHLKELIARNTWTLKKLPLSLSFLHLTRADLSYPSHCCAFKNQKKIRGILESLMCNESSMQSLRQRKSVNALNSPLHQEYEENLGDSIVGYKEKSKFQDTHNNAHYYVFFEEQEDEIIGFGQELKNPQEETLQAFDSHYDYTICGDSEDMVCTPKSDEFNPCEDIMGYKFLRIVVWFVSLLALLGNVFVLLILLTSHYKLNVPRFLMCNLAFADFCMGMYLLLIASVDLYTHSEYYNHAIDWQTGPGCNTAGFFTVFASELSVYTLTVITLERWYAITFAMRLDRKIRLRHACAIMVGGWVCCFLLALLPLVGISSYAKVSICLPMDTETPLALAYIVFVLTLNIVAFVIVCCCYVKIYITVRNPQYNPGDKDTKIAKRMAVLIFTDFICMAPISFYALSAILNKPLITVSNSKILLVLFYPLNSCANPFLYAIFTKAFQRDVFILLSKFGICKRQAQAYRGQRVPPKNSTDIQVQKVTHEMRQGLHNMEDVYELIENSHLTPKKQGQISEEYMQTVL
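TSHR-expressing cells were treated with compounds, then stimulated with TSH at EC80 (4nM final) for 2 hours at 37 deg C. Cellular cAMP was measured by HTRF competition between lysate cAMP and cAMP-d2 for a cryptate-labelled anti-cAMP antibody.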
RXFP1 ag: agonists of human relaxin receptor RXFP1; Q9HBX9; HEK293T-RXFP1 cAMP TR-FRET, 30 min; response scale: percent of porcine relaxin response, buffer zero; Potency, µM (top dose mostly 57.5 µM), without a hit: top-dose activation, most hits filed as activators; 0.3% of 370,000 active; AID 2676; active = well fitted activation curve with a large enough effect; inconclusive = small, poorly fitted or top-dose-only effect; note: potency is the fitted concentration of half-maximal effect; % is set by controls: 0 for no effect and ±100 for the full control effect; nearly all actives have a fitted effect of over 60% in size
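cAMP rise read by TR-FRET after 30 min, 37C compound exposure (up to 58 uM) in RXFP1-transfected HEK293 cells with Ro 20174 present. EC50 from Hill-equation fits, with 29 nM porcine relaxin as 100% and buffer as basal.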
RXFP1 antag: antagonists of human relaxin receptor RXFP1; Q9HBX9; HEK293-RXFP1, relaxin-stimulated cAMP HTRF, 30 min; active compounds read low; activity change, negative = inhibition, % at 57.5 µM; 0.59% of 350,000 active; AID 1259400;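 active = activity change of -60% or lower, but not beyond a set lower limit; inconclusive = change between -60% and -40%, or beyond the set limit; inactive = change above -40%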; note: % is set by controls: 0 for no effect and ±100 for the full control effect
Active calls of the source: *; i = inactive; ? = inconclusive; / = not tested or not shown; [ ] = remark or other dose. This is a sample that favours compounds with a hit; in the whole collection about 1.3% have one here.

SMILES	gsp antag	Akt phos inh	gsp ag	TSHR antag	RXFP1 ag	RXFP1 antag
CCc1nn2c(=O)cc(COC(=O)CNC(=O)c3ccccc3)nc2s1	/	/	/	/	13%	/
O=C(COc1ccc2ccccc2c1Br)Nc1cccnc1	17%	i	6.3µM*	-47	15%	-15
COc1ccccc1N1CCN(c2nc3c(S(=O)(=O)c4ccccc4)nnn3c3ccc(Cl)cc23)CC1	/	/	/	/	-2%	-4
CN(Cc1cn(C)nc1-c1ccc(Oc2ccccc2)cc1)Cc1cnc2ccccn12	40µM*	i	?	-14	-1%	8
O=C(CSc1oc(-c2ccco2)nc1S(=O)(=O)c1ccccc1)NCC1CCCO1 (stereo unspecified)	-3%	-101%*	23%	9	3%	-4
COc1cccc(NC(=O)C(=O)N2CCOCC2)c1	12%	-100%*	-14%	26	-1%	-15
O=C1/C(=C/c2cccnc2)SC(=S)N1Cc1ccco1	35µM*	i	-22%	/	/	?
CN1CCN(S(=O)(=O)c2cccc(C(=O)N(Cc3nnc(-c4ccccc4Cl)o3)C3CC3)c2)CC1	-10%	i	?	6	1%	-2
Cc1cc(NS(=O)(=O)c2ccc(NC(=S)NC(=O)/C=C/c3ccccc3)cc2)no1	?	i	7%	-15	2%	-7
COc1ccc(N2CCN(c3ncnc4c3[nH]c3ccccc34)CC2)cc1	16µM*	/	14%	/	3%	?
CC1C=CCC2C(=O)N(c3cccc(C(=O)N4CCN(c5ccc(F)cc5)CC4)c3)C(=O)C12 (stereo unspecified)	-12%	i	28µM*	-5	0%	6
CCn1c(=S)[nH]c2c(c1=O)C(C)(C)Cc1ccccc1-2	34%	i	2.8µM*	-8	16µM*	14
CC(=O)c1cccc(NC(=O)COC(=O)CCNS(=O)(=O)c2ccccc2)c1	-6%	i	-20%	0	/	-2
CCOc1ccc(-n2cc(-c3ccccc3)c3c(NC4CCCC4)ncnc32)cc1	/	/	/	/	-1%	1
Cc1ccc(S(=O)(=O)/N=C(/Nc2ccc(F)cc2F)c2ccccc2)cc1	-6%	i	3%	-10	1%	-65*
COC(=O)c1ccc(-c2ccc(C(c3c(C)[nH][nH]c3=O)c3c(C)[nH][nH]c3=O)o2)cc1	-5%	i	-48%	9	-1%	-87*
CC(C)Cn1c(N)c(C(=O)COC(=O)c2cc(F)cc(F)c2)c(=O)n(C)c1=O	?	i	-12%	-3	0%	-15
O=C(OCc1nnc(-c2ccccc2)o1)c1ccc(Br)o1	2%	i	-3%[15.4 µM]	/	0%	-73*
O=C(CSc1ccc2nnc(-c3cccnc3)n2n1)Nc1ccc(F)cc1	-6%	i	32%[15.4 µM]	6	?	12
CCn1ccc2c(OCC(=O)Nc3ccccc3C)cccc2c1=O	/	/	/	/	3%	/
CCN1CCN(Cc2c(O)ccc3c(=O)c(Oc4ccccc4Cl)c(C(F)(F)F)oc23)CC1	/	/	/	/	32µM*	/
COc1ccc(C(=O)c2c[nH]c(C(=O)NCc3ccco3)c2)cc1	-8%	i	-35%	-1	1%	-8
Cc1ccc(C(=O)O)cc1NC(=O)C1=CSCCO1	-4%	/	13%	5	0%	-110*
CCOC(=O)N1CCN(C(=O)CSCC(=O)Nc2nc(-c3cccs3)cs2)CC1	?	i	-13%	-5	0%	-5
O=c1cc(-c2ccc(F)cc2)nc(SCc2nc(-c3cccc(C(F)(F)F)c3)no2)[nH]1	/	/	/	/	3%	-3
SMILES	gsp antag	Akt phos inh	gsp ag	TSHR antag	RXFP1 ag	RXFP1 antag
O=C(Nc1nc2ccccc2s1)c1ccc(OCC2CCCO2)cc1 (stereo unspecified)	32µM*	i	12%	-23	1%	-35
CCN(CC)c1ccc(N2C(=O)CSC2=S)cc1	-13%	i	11%[15.4 µM]	-1	-1%	-14
COc1ccc(OC)c(C2C(C(=O)Nc3nc4ccccc4s3)=C(C)NC3=C2C(=O)CCC3)c1 (stereo unspecified)	32µM*	/	-15%	-13	3%	-3
COc1nn(CC(=O)N2N=C(C)CC2(O)C(F)F)cc1[N+](=O)[O-] (stereo unspecified)	12%	-90%*	4%	-4	1%	-2
CC(C)(Cc1ccccc1)/[N+]([O-])=C\c1ccccc1	-1%	i	-17%	9	0%	/
CCCCCCCCCCn1c2c(c(=N)c3c1CCC3)CCC2	7%	i	-4%[15.4 µM]	-37	0%	-69*
COc1cc(OC)cc(-c2nc3ccccc3c(=O)o2)c1	-13%	-99%*	-12%	-5	-2%	-24
Cc1ccc(-n2[nH]c(C)c(/C=N/Nc3ccc([N+](=O)[O-])cc3[N+](=O)[O-])c2=O)cc1	32µM*	i	?	?	-1%	-74*
Cc1[nH]c(=S)c(C#N)c(C)c1CC(=O)c1ccc(Br)cc1	-14%	i	-48%	-2	7%	-70*
CCc1cc(C(=O)COc2ccc(F)cc2)c(O)cc1O	-11%	i	14%	-3	-1%	3
CCOC(=O)Oc1ccc(CCNC(=O)[C@H](CCSC)NC(C)=O)cc1OC(=O)OCC	/	/	/	/	/	-11
O=C(Cn1sc2ccccc2c1=O)N1CCN(C(=O)c2ccco2)CC1	-7%	i	23%	-1	0%	13
CCOc1ccc(-c2nnc(Nc3ccc(OC)c(C(=O)N4CCCCC4)c3)c3ccccc23)cc1	35µM*	i	-70%	-3	0%	1
Cc1cccc2cc(C#N)c(SCC(=O)NCc3cccs3)nc12	-5%	i	?	1	13µM*	1
CC1CC(=O)N(c2ccc(C(C)C)cc2)C(=O)C1	-9%	i	?	-118*	2%	4
CC1=CC(C)(C)N2C(=O)C3(C(C#N)=C(N)OC4=C3C(=O)CCC4)c3c(C)c(C)cc1c32 (stereo unspecified)	4%	i	18%	1	0%	-3
COCC(C)NC(=O)C1CC(c2cccc(Br)c2)=NO1 (stereo unspecified)	19%	-111%*	16%	2	0%	-5
Cc1cc(NC(=O)CSc2ncn(-c3ccccc3)n2)no1	-5%[15.4 µM]	-112%*	-34%	8	2%	-8
O=S(=O)(Nc1ccc2c3c(cccc13)CC2)c1ccc(F)cc1	-15%	i	-3%	24	-3%	-2
